Here are results for eight molecules from PubChem BioAssay (NCATS).

Each structure is given as a SMILES string. Results filed as inconclusive are left out. Values without a mark were called inactive. Activity calls are given as the source filed them. The call rests on the fitted dose curve; in most records, active means well fitted inhibition curve with a large enough effect; inconclusive means small, poorly fitted or top-dose-only effect; inactive means flat fitted curve, though single readings scatter.

One experiment has as its system ICS. The experiment can be described thus: qHTS profiling for inhibitors of Plasmodium falciparum proliferation (AID 504749). Further: potency means the concentration at half of the fitted maximal effect. The following applies: P. falciparum in erythrocytes, SYBR Green DNA, 72 h; series mostly up to 28.7 µM. The procedure, abridged:
(§1)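 P. falciparum-infected erythrocytes (0.3% parasitemia, 2.5% hematocrit) incubated with compound 72 h at 37 C, 5% CO2. Parasite DNA detected by SYBR Green after lysis, overnight at room temperature; normalised to 0.29 uM artemisinin and DMSO.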
In general terms: Quantitative high-throughput screening tests each substance at several concentrations.

The subject of another experiment is JCK. The description is as above. The following applies: P. falciparum in erythrocytes, SYBR Green DNA, 72 h; series mostly up to 28.7 µM. In a few lines: as §1
A further experiment relates to N140. The description is as above. To be noted: P. falciparum in erythrocytes, SYBR Green DNA, 72 h; series mostly up to 28.7 µM. The procedure, abridged:
as §1

In another experiment the test system is P93_24. Described as above. To be noted: P. falciparum in erythrocytes, SYBR Green DNA, 72 h; series mostly up to 28.7 µM. The procedure, abridged: as §1
A further experiment relates to P94_40. The description is as above. To be noted: P. falciparum in erythrocytes, SYBR Green DNA, 72 h; series mostly up to 28.7 µM. The procedure, abridged:
as §1

Another experiment concerns PAD. The experiment is described as above. To be noted: P. falciparum in erythrocytes, SYBR Green DNA, 72 h; series mostly up to 28.7 µM. In a few lines: as §1
In a further experiment the test system is PC15. The experiment is described as above. The following applies: P. falciparum in erythrocytes, SYBR Green DNA, 72 h; series mostly up to 28.7 µM. In a few lines: as §1
A further experiment has as its system PC26. The description is as above. The following applies: P. falciparum in erythrocytes, SYBR Green DNA, 72 h; series mostly up to 28.7 µM. In a few lines:
as §1

In another experiment the test system is PC49. The experiment is described as above. To be noted: P. falciparum in erythrocytes, SYBR Green DNA, 72 h; series mostly up to 28.7 µM. In a few lines: as §1
The test system of the next experiment is SC27B. Described as above. To be noted: P. falciparum in erythrocytes, SYBR Green DNA, 72 h; series mostly up to 28.7 µM. The procedure, abridged:
as §1

Another experiment deals with TAB109. The description is as above. The following applies: P. falciparum in erythrocytes, SYBR Green DNA, 72 h; series mostly up to 28.7 µM. The procedure, abridged: as §1
The next experiment deals with TAB113. The experiment is described as above. The following applies: P. falciparum in erythrocytes, SYBR Green DNA, 72 h; series mostly up to 28.7 µM. In a few lines: as §1
The test system of the next experiment is TAB165. The description is as above. To be noted: P. falciparum in erythrocytes, SYBR Green DNA, 72 h; series mostly up to 28.7 µM. The procedure, abridged: as §1
In a further experiment the test system is W2. The description is as above. The following applies: P. falciparum in erythrocytes, SYBR Green DNA, 72 h; series mostly up to 28.7 µM. The procedure, abridged:
as §1

In the next experiment the test system is HEK293. The experiment can be described thus: Cytotoxic Profiling of Annotated Libraries Using Quantitative High-Throughput Screening (AID 1296008). Further: potency means the concentration at half of the fitted maximal effect. On max response: on the % scale 0 is the no-effect control and ±100 the full control effect. The following applies: Five cell lines viability, CellTiter-Glo ATP luminescence, 48-72 h; max response: hits give low values. In a few lines:
(§2)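 Cells exposed to compounds for 48 or 72 hr at 37 degrees Celsius. Viability read as ATP-coupled luminescence with CellTiter-Glo after 10 min at room temperature.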
Background: ATP-based viability assays read luminescence as a measure of living cells.

The next experiment concerns HaCat. Described as above. The following applies: Five cell lines viability, CellTiter-Glo ATP luminescence, 48-72 h; max response: hits give low values. The procedure, abridged: as §2
Another experiment concerns KB-3-1. Described as above. To be noted: Five cell lines viability, CellTiter-Glo ATP luminescence, 48-72 h; max response: hits give low values. In a few lines:
as §2

In the next experiment the test system is NIH3T3. The experiment is described as above. To be noted: Five cell lines viability, CellTiter-Glo ATP luminescence, 48-72 h; max response: hits give low values. In a few lines:
as §2

Experiment [1] has as its system CRL-7250. The experiment is described as above. To be noted: Five cell lines viability, CellTiter-Glo ATP luminescence, 48-72 h; max response: hits give low values. The procedure, abridged:
as §2

Experiment [2] relates to CRL-7250. The experiment in a line: qHTS assay to identify novel small-molecules to repurpose for Merkel cell carcinoma treatment (AID 1296009). The following applies: MCC and control cell lines, CellTiter-Glo viability, 72 h; at 44.8 µM (top of the series) unless noted. In a few lines: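 Cells were treated for 72 hr at 37 degree celsius with compounds in 8- or 11-point dose response. Viability was read by CellTiter-Glo luminescence, normalized to no-cell (cytotoxicity) and DMSO controls.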
Further: nearly all actives have a fitted effect of over 60% in size.

As for `Cc1ncc2n1-c1ccc(Cl)cc1C(c1ccccc1F)=NC2`, the Potency entry in the experiment on ICS, in the experiment on JCK, in the experiment on N140, in the experiment on P93_24, with P94_40 and in the experiment on PAD was “inactive” in each case. Further, the Potency entry in the experiment with PC15, in the experiment with PC26, in the experiment on PC49, in the experiment on SC27B, with TAB109 and in the experiment with TAB113 was “inactive” in each case. Besides, the Potency result with TAB165 and in the experiment on W2 was “inactive” in each case. The max response was -4.93% in the experiment with HEK293, -24.4% in the experiment with KB-3-1 and -10.5% in the experiment with NIH3T3. In addition, in the experiment with HaCat, the molecule was classed as inactive.
For the molecule `Cc1nnc2n1-c1sc(CCc3ccc(CC(C)C)cc3)cc1C(c1ccccc1Cl)=NC2C` (stereo unspecified), the Potency with HEK293 was 7.5 µM (active).
Turning to `COc1ccc2c(C(=O)c3ccc(Cl)cc3)c(C)n(CC(=O)O)c2c1`, the results for the max response with CRL-7250 [1] and with NIH3T3 were -9.6% and -34.1%, respectively. Also, the outcome in the experiment on KB-3-1 was inactive.
On to `C[C@]12CC[C@H]3[C@@H](CCC4=CC(=O)CC[C@@]43C)[C@@H]1CC[C@@H]2C(=O)O`, for which the outcome in the experiment on CRL-7250 [1], in the experiment on HaCat and in the experiment on CRL-7250 [2] was inactive. Moreover, the max response in the experiment on NIH3T3 is 3.4%.
Turning to `CCN1CCCC1CNC(=O)C(O)(c1ccccc1)c1ccccc1` (stereo unspecified), the max response in the experiment on CRL-7250 [1] was -23.4%; with HaCat it was -7.18%. In addition, the outcome in the experiment on NIH3T3 was inactive.
As for `CCOC(C(=O)OCCN(C)C)(c1ccccc1)c1ccccc1`, in the experiment on HEK293, the max response was -2.86%.
As to `Oc1ccc2[nH]cc(CCCCN3CC=C(c4ccccc4)CC3)c2c1`, the Potency in the experiment on ICS is 8.91 µM (active); with P93_24 it was 11.2 µM (active); with PC26, 13.5 µM (active); with TAB165, 11.2 µM (active); with W2 it was 5.36 µM (active). For the same molecule, the Potency entry in the experiment with JCK was “inactive”. Moreover, the figures for the max response with CRL-7250 [1] and in the experiment with KB-3-1 were 4.19% and 7.3%, respectively. In addition, the outcome in the experiment on HaCat was inactive.
Regarding `CCNc1nc(Cl)nc(NCC)n1`, the Potency entry with ICS, in the experiment with JCK, in the experiment on N140, in the experiment on P93_24, in the experiment on P94_40 and in the experiment on PAD was “inactive” each time. For the same molecule, the Potency entry in the experiment with PC15, in the experiment with PC26, with PC49, in the experiment on SC27B, in the experiment on TAB109 and in the experiment with TAB113 was “inactive” in each case. Moreover, the Potency entry with TAB165 and in the experiment with W2 was “inactive” throughout. The max response in the experiment on CRL-7250 [1] was -9.95%; in the experiment on KB-3-1, -15.4%; in the experiment on NIH3T3 it was -12.6%.
